In PubChem BioAssay:
The source made the active and inactive calls. Unless noted, no rule for the calls is given here.

What was measured:
[1] = system: Wnt5a (protein binding on small-molecule microarray); experiment: small molecules binding Wnt5a protein – biophysical, small-molecule microarray, 635/667 nm fluorescence, primary screen (AID 1142); conditions: 635 nm fluorescence, higher = more signal;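 also: fluorescence read at 667 nm with signal to noise per printed feature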
[2] = ATP-based viability of Huh7 replicon cells – cell-based, CellTiter-Glo luminescence, basal, 48 h, cytotoxicity control for HCV replication inhibitor project, primary screen (AID 1143); conditions: higher = more signal, called active from +8 up or from −8 down;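 also: Huh7 hepatoma cells carrying a hepatitis C replication reporter with no stimulus; test concentration not given here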
[3] = Pseudomonas biofilm growth suppression – PAO1 strain, BacTiter-Glo luminescence, LB-PBS, primary screen (AID 1144); conditions: P. aeruginosa PAO1 biofilm, 12 h, higher = more signal
[4] = basal CRE-LacZ reporter activity in PC12 – cell-based, unstimulated, primary screen (AID 1145); conditions: no forskolin, luminescence, 4.5 h, higher = more signal, called active from +8 up or from −8 down
[5] = forskolin-driven CRE-LacZ activity in PC12 – cell-based, CRE-LacZ reporter, forskolin-stimulated, primary screen (AID 1146); conditions: luminescence, 4.5 h, higher = more signal, called active from +8 up or from −8 down;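 also: PC12 cells with 6xCRE LacZ reporter stimulated by forskolin 10 µM; beta-galactosidase reporter signal reflecting CREB driven transcription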
[6] = target: Streptavidin (Streptomyces avidinii) (UniProt P22629); experiment: compounds binding control protein streptavidin – biophysical, small-molecule microarray, 635/667 nm fluorescence, artefact control for SMM compound annotation, primary screen (AID 1147); conditions: higher = more signal;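 also: signal reflects streptavidin binding to arrayed compounds as a control protein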
Chain of Streptavidin (Streptomyces avidinii) (P22629 whole entry, looked up): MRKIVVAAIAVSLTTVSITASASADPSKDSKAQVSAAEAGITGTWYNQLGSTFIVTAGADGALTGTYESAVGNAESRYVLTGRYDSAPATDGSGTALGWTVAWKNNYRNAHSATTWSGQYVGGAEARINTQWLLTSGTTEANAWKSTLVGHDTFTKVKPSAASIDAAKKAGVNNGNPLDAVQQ

[7] = probe aInhba binding on compound microarray – biochemical, small-molecule microarray, 635/667 nm fluorescence, primary screen (AID 1148); conditions: higher = more signal;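 also: score merges 667nm spot fluorescence with signal-to-noise for antibody binding to printed compounds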
Torsin-1A (Homo sapiens) [8] = target: Torsin-1A (Homo sapiens) (UniProt O14656); experiment: TOR1A wild-type binding on microarray – cell lysate, small-molecule microarray, lysate, 635/667 nm, primary screen (AID 1149); conditions: COS7 hTOR1A-WT lysate, 635 nm fluorescence, higher = more signal
Chain of Torsin-1A (Homo sapiens) (O14656 whole entry, looked up): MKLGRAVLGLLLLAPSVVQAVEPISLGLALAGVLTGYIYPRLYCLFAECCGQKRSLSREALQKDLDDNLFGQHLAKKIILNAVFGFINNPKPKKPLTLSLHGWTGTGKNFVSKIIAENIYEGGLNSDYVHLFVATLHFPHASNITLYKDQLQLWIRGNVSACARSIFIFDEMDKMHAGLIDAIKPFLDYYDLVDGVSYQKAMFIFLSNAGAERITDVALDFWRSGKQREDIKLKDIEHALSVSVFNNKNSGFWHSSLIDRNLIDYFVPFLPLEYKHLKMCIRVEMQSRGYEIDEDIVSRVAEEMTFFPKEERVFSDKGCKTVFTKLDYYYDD

Torsin-1A (Homo sapiens) [9] = target: Torsin-1A (Homo sapiens) (UniProt O14656); experiment: torsin A mutant lysate binding on microarrays – cell lysate, small-molecule microarray, COS7 lysate, 635/667 nm fluorescence, primary screen (AID 1150); conditions: COS7 hTOR1A mutant lysate, 635 nm fluorescence, higher = more signal;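 also: score pools 667 nm emission and signal to noise measuring lysate protein binding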
[10] = system: Sonic hedgehog protein (Shh); experiment: Sonic hedgehog microarray binding compounds – biochemical, small-molecule microarray, 635/667 nm fluorescence, primary screen (AID 1151); conditions: 635 nm fluorescence, higher = more signal;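 also: Shh protein binding to compounds spotted on small-molecule microarray slides; score combines spot fluorescence intensity with signal-to-noise across triplicate slides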

| SMILES | composite z-score [1] | z-score [2] | z-score [3] | z-score [4] | z-score [5] | composite z-score [6] | composite z-score [7] | composite z-score (Torsin-1A (Homo sapiens) [8]) | composite z-score (Torsin-1A (Homo sapiens) [9]) | composite z-score [10] |
| --- | --- | --- | --- | --- | --- | --- | --- | --- | --- | --- |
| CC(C)C(CO)N1C(=O)[C@@H]2[C@H]3C(=O)OCC=C[C@H]3OC23C=CCN(c2ccc(Cl)cc2)C(=O)[C@@H]13 (stereo not given in full) | -0.0632 | -0.755 (inactive) | 2.84 (inactive) | 0.203 (inactive) | -0.652 (inactive) | -0.446 | -0.0987 | -0.677 | -0.377 | -0.339 |
| COC(=O)[C@]1(CCS(=O)(=O)c2ccccc2)N=C(c2ccc(OCCCO)cc2)O[C@@H]1c1ccccc1N=[N+]=[N-] | 1.21 | -3.71 (inactive) | -0.731 (inactive) | 2.42 (inactive) | -0.889 (inactive) | 1.39 | 0.438 | 0.588 | 0.453 | 2.09 |
| CC(C)[Si]1(C(C)C)OCc2cc(C3CC3)nc(-c3ccc(Oc4ccccc4)cc3)c21 | -0.223 | -1.03 (inactive) | -0.823 (inactive) | -0.113 (inactive) | 0.0211 (inactive) | -0.502 | -0.0604 | 0.726 | -1.07 | -0.241 |
| C=C(COC)/C(=C/C[C@H](OC(=O)c1ccncc1)c1ccccc1OCCO)c1cc(C(=O)OC)ccc1OC | 0.163 | -2.17 (inactive) | 0.492 (inactive) | 11.9 (active) | 2.47 (inactive) | -0.275 | -0.0136 | 1.19 | 0.664 | 1.71 |
| COc1cc(NN2C(C(O)c3ccco3)C=CC3C(=O)N(C)C(=O)C32)cc(OC)c1OC (stereo not given) | 0.259 | 1.06 (inactive) | 0.184 (inactive) | 0.815 (inactive) | 1.06 (inactive) | 0.536 | 0.288 | 1.27 | 1.04 | 0.0765 |
| C=CCN1C(=O)[C@]2(CCS(=O)(=O)c3ccccc3)N=C(c3ccc(OCCCO)cc3)O[C@@H]2c2ccccc21 | 0.782 | -3.58 (inactive) | -0.492 (inactive) | 1.8 (inactive) | -1.11 (inactive) | 0.479 | 0.0841 | 0.659 | 0.573 | 1.65 |
| CC1CC/C=C\[C@H]2OC34C=CCN(Cc5ccccc5)C(=O)[C@H]3N(C(CO)C(C)C)C(=O)[C@@H]4C2C(=O)O1 (stereo not given in full) | -0.0818 | -0.0399 (inactive) | 1.09 (inactive) | 2.1 (inactive) | 1.43 (inactive) | -0.854 | -0.0695 | 0.505 | -0.741 | -0.0532 |
| CS(=O)(=O)CCOC(=O)C1=CC(c2ccc(CO)cc2)=CC(C2CC2)N(Cc2sc3ccccc3c2Cl)C=C1C(=O)OCCS(C)(=O)=O (stereo not given) | -0.0091 | -4.22 (inactive) | -1.49 (inactive) | 1.8 (inactive) | -2.66 (inactive) | 1.95 | 0.0843 | 1.24 | 1.31 | 1.23 |
| COc1cccc(C)c1NC(=O)O[C@H]1[C@H](OC(=O)Nc2ccc3c(c2)OCO3)[C@@H](OC(=O)Nc2ccc3c(c2)OCO3)[C@@H](OC)O[C@@H]1CO | 0.648 | -1.19 (inactive) | 0.0488 (inactive) | 1.45 (inactive) | -0.424 (inactive) | 1.3 | 0.0319 | 1.11 | 1.19 | 1.54 |
| Cc1ccccc1C(O)C1C=CC2C(=O)NC(=O)C2N1Nc1ccccn1 (stereo not given) | -0.155 | 1.14 (inactive) | -0.767 (inactive) | -0.708 (inactive) | -0.474 (inactive) | -0.15 | -0.102 | 0.248 | 0.0151 | -0.224 |
| COC(=O)[C@@]1(Cc2ccc(F)cc2)[C@H]2c3cc(C(=O)N4CCCC4)n(CCc4c[nH]c5ccccc45)c3C[C@H]2CN1C(=O)c1ccccc1 | 0.407 | -3.01 (inactive) | 1.82 (inactive) | 0.587 (inactive) | 0.668 (inactive) | 1.91 | 0.668 | -0.0812 | 0.321 | -0.393 |
| [N-]=[N+]=Nc1ccccc1[C@@H]1OC(c2ccc(OCCCO)cc2)=N[C@]1(Cc1ccccc1)C(=O)N1CCCCC1 | 0.906 | -4.4 (inactive) | 0.316 (inactive) | 0.241 (inactive) | -0.894 (inactive) | 1.38 | 0.134 | 0.551 | 1.37 | 1.15 |
| CCOC(=O)C[C@H]1[C@H](OC(=O)c2ccc(C(=O)c3ccccc3)cc2)[C@@H](NC(=O)c2ccc(-c3ccccc3)cc2)c2cc(OCCCO)ccc2N1C(=O)Cc1ccc(OC)cc1 | 0.0266 | 0.128 (inactive) | -0.271 (inactive) | -0.0989 (inactive) | -0.539 (inactive) | 0.324 | 0.0569 | -0.0633 | 0.022 | -0.235 |
| COCC(=C=CC[C@H](O)c1ccccc1OCCO)C[C@H](O)c1ccccn1 | 0.0611 | -0.0701 (inactive) | -0.214 (inactive) | 1.04 (inactive) | 0.126 (inactive) | -0.303 | -0.154 | -0.556 | 0.71 | 0.43 |
| CC(C)N1C(=O)C[C@@](C(=O)NC2CC2)(c2ccc([N+](=O)[O-])cc2)[C@H]1c1ccc(CO)cc1 | -0.0471 | -4.5 (inactive) | -0.0956 (inactive) | 1.82 (inactive) | -0.673 (inactive) | -0.677 | -0.252 | -1.39 | 1.4 | -0.161 |
| C=C[C@@H](CO)N(Cc1ccc(OC)cc1)S(=O)(=O)c1ccc(Br)cc1 | -0.0447 | -3.07 (inactive) | -0.445 (inactive) | -0.104 (inactive) | -0.895 (inactive) | 0.396 | -0.154 | 1.16 | 1.13 | -0.0145 |
| C=CCNC(=O)[C@H]1[C@@H]2C(=O)O[C@@H](c3ccccc3)[C@@H](c3ccccc3)N2[C@@H](c2ccccc2OCCO)[C@]12C(=O)N(C(=O)OCCOC)c1ccc(C#CC3(O)CCCCCC3)cc12 | 0.358 | -5.57 (inactive) | -0.717 (inactive) | -0.258 (inactive) | 0.347 (inactive) | -0.139 | 0.0566 | 0.216 | 0.647 | 1.57 |
| CN1C2C=C(CCCO)C(C3C(=O)N(C(N)=O)C(=O)C32)C1C1CC1 (stereo not given) | -0.173 | -0.122 (inactive) | 0.57 (inactive) | 0.522 (inactive) | 0.373 (inactive) | -0.0742 | -0.0963 | 0.0337 | 0.143 | 0.316 |
| COc1cccc(C)c1NC(=O)O[C@H]1[C@H](OC(=O)Nc2ccccc2-c2ccccc2)[C@H](OC(=O)Nc2ccccc2-c2ccccc2)[C@@H](OC)O[C@@H]1CO | 0.63 | -3.45 (inactive) | 1.14 (inactive) | -0.207 (inactive) | -0.433 (inactive) | 1.26 | 0.0128 | 0.561 | 0.455 | 1.39 |
| CCCNC(=O)[C@@H]1c2ccccc2C(=O)N(Cc2ccc(OC(F)(F)F)cc2)[C@H]1c1ccc(CO)cc1 | 0.474 | -0.88 (inactive) | 0.256 (inactive) | -0.322 (inactive) | -0.283 (inactive) | -0.127 | -0.0963 | 0.0008 | -0.424 | 0.346 |
| COc1cc2c(cc1O)C(C1CC1)N(Cc1cccc(OC(F)(F)F)c1)CC2 (stereo not given) | 0.0616 | -3.88 (inactive) | 0.73 (inactive) | -0.581 (inactive) | 0.0388 (inactive) | -0.41 | -0.285 | -0.0876 | 0.315 | 0.908 |
| [N-]=[N+]=Nc1ccccc1C[C@@]1(C(=O)NCCN2CCOCC2)N=C(c2ccc(OCCCO)cc2)O[C@@H]1c1ccccc1N=[N+]=[N-] | 0.734 | -4.82 (inactive) | 1.52 (inactive) | 0.512 (inactive) | -1.83 (inactive) | 0.425 | 0.518 | 0.801 | -0.283 | 0.201 |
| CO[C@H]1O[C@H](CO)[C@@H](OC(=O)Nc2ccc(Br)cc2)[C@@H]2OC(=O)[C@@H](Cc3ccccc3)C/C=C/C[C@H](Cc3ccccc3)C(=O)O[C@@H]12 | 0.891 | -5.16 (inactive) | -0.435 (inactive) | -0.263 (inactive) | -0.396 (inactive) | -0.0062 | 0.115 | 0.048 | 0.91 | 0.0376 |
| COC(=O)C1=CC(CCCO)=CC(c2ccc(CN3CCCC3)cc2)N(Cc2cccc(OC(F)(F)F)c2)C=C1C(=O)OC (stereo not given) | -0.0146 | -2.24 (inactive) | 1.23 (inactive) | -0.554 (inactive) | -0.727 (inactive) | 0.644 | 0.0769 | 0.648 | 1.18 | -0.136 |
| NC(=O)NCC#Cc1ccc2c(c1)[C@]1(C(=O)N2)[C@H](c2ccccc2OCCO)N2[C@H](c3ccccc3)[C@H](c3ccccc3)OC(=O)[C@H]2[C@@H]1C(=O)O | -0.163 | -1.22 (inactive) | -1.19 (inactive) | 0.595 (inactive) | 1.36 (inactive) | 0.333 | 0.121 | -0.689 | 0.28 | 0.028 |
| COCCOC(=O)N1C(=O)[C@@]2(c3cc(C#CCCO)ccc31)[C@H](C(=O)Nc1nc3ccccc3s1)[C@H]1C(=O)O[C@H](c3ccccc3)[C@H](c3ccccc3)N1[C@@H]2c1ccc(O)cc1 | 0.73 | -1.16 (inactive) | 0.263 (inactive) | -0.168 (inactive) | 2.14 (inactive) | 0.809 | 0.279 | 0.772 | 0.833 | 1.06 |
